Screening results deposited in PubChem by The Scripps Research Institute Molecular Screening Center.
Rin1 Abl inh: blocks binding of human Rin1 to Abl; 360,000 compounds, 0.4% hits; inhibition, % at 7.35 µM; P00519+Q13671; TR-FRET Rin1/Abl binding, biochemical; AID 588664; in the data active = inhibition above about 5%, passing the limit was not always enough
Target sequence (P00519 whole entry, looked up): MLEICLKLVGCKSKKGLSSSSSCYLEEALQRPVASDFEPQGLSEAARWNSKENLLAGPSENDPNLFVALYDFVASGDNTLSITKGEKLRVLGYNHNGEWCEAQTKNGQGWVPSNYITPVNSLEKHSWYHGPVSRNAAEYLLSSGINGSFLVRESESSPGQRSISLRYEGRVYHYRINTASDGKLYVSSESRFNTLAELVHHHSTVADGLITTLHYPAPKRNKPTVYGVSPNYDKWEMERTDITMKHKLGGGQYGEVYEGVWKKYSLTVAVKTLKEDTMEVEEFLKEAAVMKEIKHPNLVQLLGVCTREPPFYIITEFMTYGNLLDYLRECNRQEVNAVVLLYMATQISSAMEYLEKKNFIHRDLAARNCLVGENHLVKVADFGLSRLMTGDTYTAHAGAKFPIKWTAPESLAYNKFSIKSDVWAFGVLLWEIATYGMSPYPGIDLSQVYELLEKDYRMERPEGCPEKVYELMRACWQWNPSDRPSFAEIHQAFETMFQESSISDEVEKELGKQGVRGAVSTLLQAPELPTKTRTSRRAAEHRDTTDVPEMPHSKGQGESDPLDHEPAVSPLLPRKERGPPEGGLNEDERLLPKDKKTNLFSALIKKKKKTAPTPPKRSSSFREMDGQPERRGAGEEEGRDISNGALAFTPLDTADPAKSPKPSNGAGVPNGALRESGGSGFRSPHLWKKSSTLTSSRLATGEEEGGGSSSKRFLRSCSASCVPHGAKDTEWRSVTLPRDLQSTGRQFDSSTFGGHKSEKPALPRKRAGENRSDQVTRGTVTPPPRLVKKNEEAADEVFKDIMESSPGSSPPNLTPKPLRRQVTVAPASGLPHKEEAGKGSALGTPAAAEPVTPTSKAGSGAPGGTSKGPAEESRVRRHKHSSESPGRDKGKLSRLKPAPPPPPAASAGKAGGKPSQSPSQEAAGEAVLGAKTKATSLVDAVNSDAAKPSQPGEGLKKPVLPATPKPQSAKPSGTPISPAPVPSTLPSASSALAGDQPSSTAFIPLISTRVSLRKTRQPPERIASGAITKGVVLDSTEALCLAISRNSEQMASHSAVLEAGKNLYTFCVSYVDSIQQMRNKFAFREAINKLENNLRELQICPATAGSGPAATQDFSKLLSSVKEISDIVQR
Target sequence (Q13671 whole entry, looked up): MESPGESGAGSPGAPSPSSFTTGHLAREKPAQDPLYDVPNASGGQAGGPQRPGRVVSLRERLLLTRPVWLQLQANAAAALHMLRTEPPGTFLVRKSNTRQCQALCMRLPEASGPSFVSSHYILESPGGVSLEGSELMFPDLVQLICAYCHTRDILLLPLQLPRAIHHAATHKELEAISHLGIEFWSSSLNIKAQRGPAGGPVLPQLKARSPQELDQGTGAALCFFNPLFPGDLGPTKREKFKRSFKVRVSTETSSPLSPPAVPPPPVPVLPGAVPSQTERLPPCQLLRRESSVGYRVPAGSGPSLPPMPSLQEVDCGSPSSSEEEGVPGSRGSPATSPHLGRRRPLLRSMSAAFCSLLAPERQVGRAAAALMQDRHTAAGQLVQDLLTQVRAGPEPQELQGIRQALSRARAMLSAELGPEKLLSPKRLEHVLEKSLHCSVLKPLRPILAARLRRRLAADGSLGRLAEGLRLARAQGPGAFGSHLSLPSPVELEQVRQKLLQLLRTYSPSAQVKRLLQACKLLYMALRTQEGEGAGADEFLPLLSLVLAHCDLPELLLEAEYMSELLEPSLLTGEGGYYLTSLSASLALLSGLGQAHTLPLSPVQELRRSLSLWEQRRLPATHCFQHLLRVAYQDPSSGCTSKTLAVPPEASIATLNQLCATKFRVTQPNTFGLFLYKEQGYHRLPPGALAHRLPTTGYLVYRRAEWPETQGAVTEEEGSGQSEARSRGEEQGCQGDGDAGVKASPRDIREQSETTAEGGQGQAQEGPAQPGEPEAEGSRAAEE
PKA-R2B activ: PKA-R2B complex activation | PKA-R2B holoenzyme dissociation, Cy5-IP20 fluorescence polarization; R2B truncated from residue 108, S112A mutant; 0% DMSO only, 100% 113 µM cGMP | activation, % at 11.4 µM | 340,000 compounds, 0.079% hits | AID 504700;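 active = activation above a cutoff set at the mean over all compounds plus 3 SD, cut at about 18% in these data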;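 also: higher means more holoenzyme dissociation and a rise in polarization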
IDE act: IDE (human) activation, cell-based; P14735; HEK cells, FAbeta-B cleavage, fluorescence polarization; 0% vehicle, 100% cell-free pure enzyme wells; activation, % at 5.96 µM; 340,000 compounds, 0.073% hits;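 active = activation above the mean of all tested compounds plus 3 SD, set per screening campaign, cut at about 17% in these data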
IDE inh: inhibits human insulin-degrading enzyme in HEK cells; 320,000 compounds, 0.41% hits; inhibition, % at 5.59 µM; AID 434962; FAbetaB cleavage, fluorescence polarization; P14735;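 active = percent inhibition above the average of all tested compounds plus 3 SD, set per screening campaign, cut at about 16% in these data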;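 also: IDE supplied by intact live HEK cells; FP after avidin binding of uncleaved biotin substrate so inhibition keeps polarization high; 0% = DMSO wells and 100% = 60 µM reference IDE inhibitor Ii1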
eLon inh: inhibits E. coli Lon protease | inhibition, % at 7.94 µM | purified E. coli Lon protease, fluorescence polarization | 360,000 compounds, 0.42% hits | P0A9M0 | AID 602123; in the data active = inhibition above about 13%, passing the limit was not always enough;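 also: 0% = enzyme with probe and DMSO and 100% = no enzyme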
PKA-R1A activ: activates the PKA-R1A holoenzyme complex | 340,000 compounds, 0.083% hits | AID 504707 | PKA-R1A dissociation, Cy5-IP20 fluorescence polarization; scaled: DMSO 0%, 113 µM cGMP 100% | activation, % at 11.4 µM;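 active = percent activation above the mean of all tested compounds plus 3 SD, cut at about 19% in these data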;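 also: higher means more PKAc released from R1A so a rise in polarization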
eLon confirm: E. coli Lon inhibition confirmation; inhibition, % at 7.94 µM; 1,400 compounds, 31% hits; purified E. coli Lon, fluorescence polarization; shares compounds with eLon inh; in the data active = inhibition above about 16%;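 also: 0% = enzyme with probe and DMSO and 100% = no enzyme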
Numbers without * were called inactive; · = no result shown; + = active, no number; ! = a repeat was not active. This is a sample that favours compounds with a hit; in the whole collection about 1.3% have one here.

SMILES	Rin1 Abl inh	PKA-R2B activ	IDE act	IDE inh	eLon inh	PKA-R1A activ	eLon confirm
Cc1ccc(N2CC(C(=O)N3CCC(C(=O)Nc4cccc(Br)c4)CC3)CC2=O)cc1 (stereo unspecified)	0	0	-4	4	-3	-8	·
COc1ccc(C2C=C(c3ccc(Br)cc3)Nc3nc(N4C(=O)CCC4=O)nn32)cc1 (stereo unspecified)	-3	-5	-19	29*	25*	-4	-9
CC1CN(C2=Nc3cccc4cccc2c34)CC(C)O1 (stereo unspecified)	-9	-10	6	2	28*	-15	14
Cc1cc2cc(CN3C(=O)c4ccccc4C3=O)ccc2n1C	-18	2	5	5	25*	-3	14
COC/C=C/C1=CC2=CC(=O)C(C)(OC(=O)c3cnc4ccccc4n3)C(=O)C2=CN1CCOC (stereo unspecified)	3	-14	-2	-1	29*	-7	8
O=c1oc2ccccc2c(O)c1Sc1c(O)c2ccccc2oc1=O	-7	3	6	·	28*	5	35*
Cc1nn(-c2ccc(F)cc2F)c2c1-c1nc(N3CCCC3)ncc1CC2	-3	1	-4	2	16*	6	6
CCOC(=O)c1c(C(C)(C)C)oc2ccc(O)cc12	1	-5	5	4	20*	-10	2
Cc1cccc(S(=O)(=O)N2CCn3cccc3C2C)c1 (stereo unspecified)	-2	5	-6	0	3	0	·
CC1(C)Cc2c(c(N3CCCC3)nc3sc4c(N5CCN(CCO)CC5)ncnc4c23)CO1	8	12	7	1	0	6	·
Cc1ccc2c(c1)c1c(n2CC(O)CNC(CO)(CO)CO)CCCC1 (stereo unspecified)	0	-6	3	1	5	-4	·
CCOC(=O)c1ccc(CNC(=O)CSc2nc(NC(=O)c3ccccc3)c3c(C)c(C)oc3n2)cc1	-2	-5	-1	-3	17*	-10	-4
O=C(Nc1ccccc1)c1cccc(S(=O)(=O)NCc2ccco2)c1	0	0	4	8	-9	2	·
COC(C/C=C\C(=O)[C@H](C)OCc1ccccc1)OC	2	1	-3	1	-9	-5	·
CC(=O)Nc1nc2n(n1)C(c1ccc(Cl)cc1)C=C(C)N2 (stereo unspecified)	-1	7	1	5	-1	-4	·
CCC(=O)Nc1cccc(-c2csc(-c3ccccc3)n2)c1	1	4	-1	-1	-11	-1	·
CN1Cc2c(N)cccc2C(c2ccccc2)C1 (stereo unspecified)	-3	-4	7	-2	55*!	0	75*
Cc1c2ccccc2nc2c(F)c(N(C)C)c(F)c(F)c12	-4	-3	-9	11	117*	-1	+
Cc1cc(C(F)(F)F)nc(NCc2cccnc2)n1	0	-4	2	-5	0	-5	·
CN1CC=C2C(C#N)=C(N)C(C#N)(C#N)C(c3ccsc3)C2C1 (stereo unspecified)	-3	6	-4	-6	60*	-11	32*
CCn1c(C)nnc1SCC(=O)Nc1ccc(N2CCOCC2)cc1	2	-1	-1	-3	-9	12	·
Cc1ccc2nc3sc(C(=O)N4CCOCC4)c(N)c3cc2c1	-6	-4	2	1	0	4	·
Cc1ccc2nc(/C(C#N)=C/c3ccccc3C(=O)O)[nH]c2c1	1	-3	7	2	-74	1	·
COCCNC(=O)c1onc(CS(=O)(=O)c2cc(C)cc(C)c2)c1C(=O)NCCOC	1	-1	-2	-6	3	4	·
COc1ccc(NC(=O)CN(C)C(=O)CCc2c[nH]c3ccccc23)cc1	3	0	-1	1	32*	-2	16
SMILES	Rin1 Abl inh	PKA-R2B activ	IDE act	IDE inh	eLon inh	PKA-R1A activ	eLon confirm
CCN(CC)S(=O)(=O)c1ccc(C)c(NC(=O)COC(=O)C=C(C)C)c1	-5	-2	-3	-2	5	5	·
O=C(Oc1ccc2c3c(c(=O)oc2c1)CCCC3)c1cccs1	2	-14	2	0	18*	1	25*
Cc1cccc(NC(=O)CSc2nnc(CN3CCOCC3)n2C)c1C	-1	-4	-6	6	-10	-4	·
COc1c(O)cccc1[C@H](O)C1CCN(CCc2ccc(F)cc2)CC1	1	2	3	-3	71*	-2	13
CCN(CC)C(=O)COc1c(-c2ccco2)oc2ccccc2c1=O	1	-7	2	-2	0	-6	·
COc1ccccc1CNC(=O)COC(=O)Cn1cnc2c1c(=O)n(C)c(=O)n2C	2	4	·	·	72*	5	-2
CSc1ccc(CNC(=O)C2(C)CCN2C(C)C)cc1 (stereo unspecified)	2	·	·	·	-1	·	·
CC(=O)OCCn1c2nc(=O)[nH]c(=O)c-2nc2cc(C)c(C)cc21	-8	-7	75*	·	+	-3	+
Cc1ccc(/C=C/C(=O)NCCCN2CCN(CCCNC(=O)/C=C/c3ccc(C)o3)CC2)o1	-3	-4	0	-1	27*	2	-3
O=C(CC1C=CCC1)Nc1ccccc1 (stereo unspecified)	4	-6	1	·	50*	-6	-1
O=C1NC(Cc2ccccc2)c2nc3ccc(Cl)cc3c(=O)n2-c2cc(Cl)ccc21 (stereo unspecified)	·	·	·	-3	·	·	·
CC(=O)c1ccc(NC(=O)CN2C(=O)NC3(CCc4ccccc43)C2=O)cc1 (stereo unspecified)	3	10	3	1	19*	2	-1
O=C1CCC([N+](=O)[O-])C(c2cccc3ccccc23)N1 (stereo unspecified)	-6	-12	1	-1	-12	-10	·
Cc1cc(C)nc(NC(=O)c2c(-c3c(Cl)cccc3Cl)noc2C)n1	-2	-13	5	-9	3	-1	·
CCN(CC)c1ccc(-c2nn3c(-c4n[nH]c5c4CCC5)nnc3s2)cc1	-3	-7	-1	0	-29	-8	·
Cc1c(C(C)(C)C)sc(=NC(=O)c2ccccc2O)n1C	1	0	1	1	-6	5	·
CCOc1ccc(CC(=O)N/N=C(\C)c2cccnc2)cc1	-1	-8	2	·	6	-5	·
CNC(=S)NNc1nc(N2CCOCC2)nc(N2CCOCC2)n1	2	-6	5	1	-6	-6	·
O=C(CSc1nnc(-c2cccs2)n1CC1CCCO1)c1cc2ccccc2o1 (stereo unspecified)	-2	-8	-4	8	-12	1	·
